D1 ag: agonists of human D1 dopamine receptor; HEK293 T-REx D1 cells, calcium flux, agonist mode; activation, % at 2 µM; 1% of 360,000 active; in the data active means activation above about 30%; further: 0% is about no effect
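Agonism was scored from calcium flux recorded over 180 s (1 read/s) after pintool compound addition, following a 10-cycle baseline. Cells were inducible force-coupled HEK293 TREx D1, plated overnight at 30 C and loaded with no-wash calcium dye.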
D1 antag: antagonists of human D1 dopamine receptor; P21728; HEK293 TREx D1 cells, calcium flux, dopamine EC80; active compounds read low; activity change, negative = inhibition, % at 10 µM; 3.2% of 360,000 active; in the data active means activity change below about -30%; further: on the % scale 0 is the no-effect control and ±100 the full control effect
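Tetracycline-induced HEK293 T-REx cells with force-coupled D1 receptor were loaded with a no-wash calcium dye. Compound was added after a 10 s baseline and read kinetically for 180 s; EC80 dopamine was then added and calcium flux followed another 180 s.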
D3 antag: antagonists of human D3 dopamine receptor. D3R cells, DiscoveRx beta-arrestin luminescence, antagonist mode; active compounds read low. AID 652054. max response, negative = inhibition, %. P35462. 2.5% of 360,000 active; in the data active means max response below about -50%; inconclusive means no clear call, values can overlap the other calls; further: on the % scale 0 is the no-effect control and ±100 the full control effect
Target sequence (P35462 whole entry, looked up): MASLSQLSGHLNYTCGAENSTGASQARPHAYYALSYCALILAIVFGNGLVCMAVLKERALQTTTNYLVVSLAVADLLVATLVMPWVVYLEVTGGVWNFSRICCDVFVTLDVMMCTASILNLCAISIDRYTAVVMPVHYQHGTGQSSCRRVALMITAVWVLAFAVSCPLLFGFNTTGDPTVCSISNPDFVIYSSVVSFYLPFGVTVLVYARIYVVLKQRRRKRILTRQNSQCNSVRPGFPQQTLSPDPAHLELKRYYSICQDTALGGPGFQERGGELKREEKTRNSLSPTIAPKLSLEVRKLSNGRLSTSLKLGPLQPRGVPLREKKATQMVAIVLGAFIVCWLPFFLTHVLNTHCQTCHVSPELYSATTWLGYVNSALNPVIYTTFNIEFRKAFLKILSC
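Cells plated overnight at 1500 cells/well, then exposed to library compounds with dopamine controls for 90 minutes at 37 degrees C. DiscoveRx reagent added for 30–60 minutes at room temperature; luminescence read, quantitative HTS format.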
D3 ag: activates the human D3 dopamine receptor; 0.58% of 410,000 active; D3R DiscoveRx beta-arrestin cells, luminescence, 90 min; AID 652048; max activation, %; in the data active means max activation above about 30%; further: 0% is about no effect
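Agonist mode: compounds and dopamine controls were applied to plated cells for 90 min at 37 degrees C after an overnight attachment at 1500 cells/well. Luminescent read-out followed 30 - 60 minutes at room temperature with DiscoveRx detection reagent.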
D1 PAM: potentiators of human D1 dopamine receptor; P21728; HEK293 TREx D1 cells, calcium flux, dopamine EC20 potentiation; potentiation, % at 10 µM; 0.036% of 360,000 active; in the data active means potentiation above about 30%; further: 0% is about no effect
Numbers without * were called inactive; ? = inconclusive; . = no result shown; ! = not active in a repeat. Sampled rows, rich in hits. Any-hit rate of the full collection: about 6%.

SMILES | D1 ag | D1 antag | D3 antag | D3 ag | D1 PAM
Cc1cc(C(C)(C)C)c(OC(=O)[C@@H]2OC(c3ccccc3)=C[C@H]2c2ccccc2)c(C(C)(C)C)c1 | 0 | . | -22 | 12 | -3
Cc1oc(-c2cccc(F)c2)nc1CN1CCCN(C(=O)c2ccco2)CC1 | 2 | -1 | -62* | -17 | 4
CC(=O)Nc1cccc2c1C(=O)N(c1ccccc1C)C2=O | 0 | -5 | -26 | -3 | -2
CCOCCc1nnc(NC(=O)Cc2c(F)cccc2Cl)s1 | 3 | -1 | -7 | 35* | -6
COc1ccc(CCC(=O)Nc2cccc(Cl)c2)cc1 | 11 | -45* | -5 | 6 | -8
Cn1c2cc(B(O)O)sc2c2cnn(Cc3c(F)cccc3F)c(=O)c21 | 4 | 9 | . | . | 1
CCc1ccc(N2CCN(CCNC(=O)Nc3ccccc3)CC2)cc1 | -4 | -6 | -72* | -16 | -7
Cn1c(=O)c2c(SCC(=O)Nc3ccc(F)cc3F)nc(C3CCCC3)nc2n(C)c1=O | 1 | 10 | . | -8 | 3
CCOc1ccc(NC(C)=O)cc1 | 1 | 6 | 9 | 2 | -2
COc1cccc2sc(N(CCCN(C)C)C(=O)c3sc4ccccc4c3Cl)nc12 | 4 | -73* | -14 | -12 | -11
CCSC1=NCCN1S(=O)(=O)c1ccc2ccccc2c1 | 1 | -31* | -2 | -1 | -3
CCCCN(CCCC)CCCNC(=O)c1cc(-c2ccc(Cl)s2)nc2ccccc12 | 17 | 1 | . | -22 | 0
COc1ccc(C(=O)CC(=O)c2ccc(C(C)(C)C)cc2)cc1 | . | . | 5 | -38 | .
O=C(Nc1ccc(F)cc1)c1oc2ccccc2c1NC(=O)C12CC3CC(CC(C3)C1)C2 | 1 | 3 | . | 5 | -2
CC(C)(O)C#Cc1cccc(-c2nc(C(=O)NCCCN3CCOCC3)cc3c2[C@H](CCO)N(S(=O)C(C)(C)C)C3)c1 (stereo not given in full) | . | . | -22 | 1 | .
COc1ccccc1NC(=O)C1CCN(S(=O)(=O)c2ccc3c(c2)NC(=O)C(C)S3)CC1 (stereo not given) | 13 | -30* | 3 | -8 | -1
O=C(N1CCN(Cc2ccccc2)CC1)C12CC3CC(CC(C3)C1)C2 | 1 | 5 | -65* | 1 | -4
CN(C)CCC(=O)NCC1OCCc2ccccc21 (stereo not given) | 1 | -34* | -1 | 7 | -5
COC(=O)NNC(=O)C12CC3CC(CC(C3)C1)C2 | 7 | -7 | -1 | 3 | 10
CCOC(=O)C1(CCOC)CCN(C/C=C/c2ccccc2OC)CC1 | . | . | -71* | -15 | .
O=C(O)C1CCCCC1C(=O)Nc1ccccc1F (stereo not given) | 5 | -11 | -51* | -8 | -3
COc1ccc2nc(N(Cc3ccccc3)C(=O)CCNC(C)=O)sc2c1 | 3 | -6 | 0 | -9 | 17
COc1ccc(C(CNC(=O)c2cccc(NC(=O)c3cccs3)c2)N2CCCC2)cc1 (stereo not given) | 2 | 12 | -82* | -18 | -2
CCOc1ccccc1CNCc1c(C(=O)O)c(C)n(Cc2ccc(Cl)cc2)c1C | -1 | -67* | . | -10 | 0
Cc1cc(C)c(S(=O)(=O)/N=C2\C=C(Nc3ccc(C(=O)O)cc3)C(=O)c3ccccc32)c(C)c1 | 3 | 3 | -77* | -34 | -5
SMILES | D1 ag | D1 antag | D3 antag | D3 ag | D1 PAM
O=C1C2C3C=CC(CC3)C2C(=O)N1c1cccc(Br)c1 (stereo not given) | 4 | -37* | -15 | -14 | -5
CCCCCCN1C(=O)CC(NC(=O)OCC2c3ccccc3-c3ccccc32)C/C=C\C1C(C)C (stereo not given) | . | . | -4 | -10 | .
O=C(C[C@H]1C[C@@H]2c3cc(NC(=O)c4ccc5c(c4)OCO5)ccc3O[C@@H]2[C@H](CO)O1)NCc1cc(F)ccc1F | . | . | -23 | -2 | .
Fc1cccc(CNc2ncnc3ccc(-c4ccoc4)cc23)c1 | 0 | -15 | . | . | -2
Cc1ccc(N2C(=O)C(c3c(C)[nH]n(-c4ccccc4)c3=O)(C(F)(F)F)C3=C2CC(C)(C)CC3=O)cc1 (stereo not given) | 1 | 13 | -75* | 3 | 4
CSc1ccc(CN2CCC(CO)(CCOc3ccccc3)CC2)cc1 | 41* | 5 | -14 | -18 | -8

High-throughput results from PubChem BioAssay.
